Source: PubChem BioAssay
Many of the other results were omitted from the sample, so hits are more common in it than they were.
Pf Dd2 growth: blocks in vitro growth of P. falciparum Dd2; P. falciparum Dd2 growth, SYBR Green, 72 h; Potency, µM (top dose mostly 28.9 µM), usual class: inhibitors; actives 4.3% (n = 120,000); AID 1347417; active = well fitted inhibition curve with a large enough effect; note: nearly all actives have a fitted effect of over 65% in size
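Readout: SYBR Green fluorescence, 485 nm excitation, 535 nm emission, after ~16 h lysis at 37C. Before that, Dd2-infected red cells (2.5% hematocrit) grew 72 h with compound, 29 uM top final concentration.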
Numbers stand for hits; – = inactive; ! = repeats disagree; [ ] = another dose, or the depositor's remark.

SMILES	Pf Dd2 growth
COC(=O)c1ccc2c(c1)N(Cc1ccccc1)C(=O)c1ccccc1S2(=O)=O	–
CCOc1ccc(CC(=O)N2CCC[C@H]2c2nc(-c3ccccc3)no2)cc1OCC	–
COc1ccc(-c2noc([C@@H]3CCCN3C(=O)c3ccc(C)c(C)c3)n2)cc1OC	–
Cn1cnc(S(=O)(=O)N2CCCC(Cc3noc(-c4ccccc4)n3)C2)c1 (stereo not given)	–
COCCN1CCNc2nc(CNCc3cccc(Cl)c3)n(Cc3ccccc3)c2C1=O	–
CCN(CC)CCNC(=O)c1ccc2c(c1)N(S(C)(=O)=O)CC2	–
O=C(C1CCC1)N1CCC(Cc2nc(C3CCOCC3)no2)CC1	–
CC(C)(C)c1ccc(CN2CCN(Cc3cc4n(n3)CCNC4)CC2)cc1	–
Cc1ccc(-c2nc3ccccn3c2Nc2ccc3c(c2)OCO3)cc1	–[0.594 µM]
Cc1nc(Nc2ccc(Cl)cc2)cc(-c2ccccc2)n1	8.91µM
CN(Cc1ccccn1)C(=O)CC(c1cccc(O)c1)c1ccccc1Cl (stereo not given)	–
CN(C)c1nccnc1OC1CCN(C(=O)c2ccncc2)C1 (stereo not given)	–
CS(=O)(=O)N1CC2(CCN(C(=O)CCC(=O)O)CC2)Cc2ccccc21	–
COc1ccccc1-c1cc(NCc2cnccn2)c2onc(C)c2n1	–
CCC(C)NC(=O)Cn1c(-c2cccs2)cc2cc(Cl)ccc21 (stereo not given)	–
O=C(CN1CCCCCCC1)N1CCn2cncc2C1	–
Cc1cc(C[C@@H]2COC[C@@H]2NC(=O)c2ccc(-c3ccccc3Cl)o2)on1	–
CNC(=O)C1CCN(C(=O)N2CC(C)Oc3ccc(C)cc32)CC1 (stereo not given)	–
CNc1ncccc1C(=O)N[C@H](c1cccs1)C1CC(O)C1 (stereo not given in full)	–
CCOc1ccc(Cl)cc1CN(C)C(=O)C1CC(=O)N(CC)C1 (stereo not given)	–
CN1C(=O)C2(CCN(C(=O)CCc3ccccc3)C2)c2ccccc21 (stereo not given)	–
OC1(CN2CCN(c3cccc(C(F)(F)F)c3)CC2)CNCCOC1 (stereo not given)	–
COc1cccc(-c2ccccc2NC(=O)C2CCN(Cc3ccc(F)cc3)CC2)c1	7.9µM
Cc1ccc(-c2nnc(SCC(=O)NC3CCCC3)nc2-c2ccc(C)cc2)cc1	5.01µM
COc1ccc(NC(=O)Nc2ccc(C)n(CC(=O)Nc3cccc(C)c3)c2=O)cc1	–
SMILES	Pf Dd2 growth
COc1ccc(-c2nc(C3CC3)nc3c2CCN(Cc2ccc(F)cc2)CC3)cc1	7.1µM
CCOC(=O)N1CCN(Cc2nc3cc(NC(=O)c4ccccc4OC)ccc3n2C(C)C)CC1	–
Cc1ccc(C(=O)CSc2nc3cc(C(=O)NC4CCCC4)ccc3c(=O)n2CC2CCCO2)cc1 (stereo not given)	–
CC(=O)Nc1cccc(NC(=O)CC[C@H]2NC(=O)c3ccccc3NC2=O)c1	–
CC(=O)Nc1cc(C(=O)NCc2ccccc2C)c2ccc(C)nc2c1	–
COc1ccc(-c2nc3cc(C)ccc3cc2CN2CCC[C@@H]2C(N)=O)cc1OC	–
COCc1cc(C[C@@H]2CC[C@H](O)[C@@H](CNC3CCN(C(C)=O)CC3)O2)no1	–
COCCNC(=O)[C@@H]1C[C@@H](O)CN1C1CCN(C(=O)CCc2c[nH]c3ccccc23)CC1	–
Cc1ccccc1NC(=O)c1c(NC(=O)C(F)(F)F)sc2c1CCCCC2	10µM
CN(Cc1cccnc1)c1nc2c(c(=O)[nH]1)CCN(Cc1ccc(F)cc1Cl)CC2	2.8µM
Cc1ccc(C2(O)CCN(C(=O)c3ccc4ncccc4c3)CC2)nc1	4µM
CCC(=O)N1CCC2(CC1)CC(N1CCN(c3ccccn3)CC1)CCO2 (stereo not given)	–
CC(=O)Nc1ccc(S(=O)(=O)N[C@H]2CO[C@H]3[C@@H]2OC[C@H]3OC(=O)Nc2ccc(Oc3ccccc3)cc2)cc1	6.3µM
CCc1nn(-c2ccc(OC)cc2)c(Oc2ccccc2F)c1CCC(=O)NCCOC	–
CC1=C(C(=O)Nc2ccccc2)C(c2ccccc2)n2nc(-c3ccco3)nc2N1 (stereo not given)	–
O=C(NCc1ccncc1)C1c2ccccc2C(=O)N(C2CCCC2)C12CCCCC2 (stereo not given)	–
COc1cccc(CC(=O)NCC(=O)N2CCCCCNC(=O)CC2c2ccccc2)c1 (stereo not given)	–
CCCOC(=O)c1c(NC(=O)C(C)Sc2nc(-c3ccccc3)cc(C(F)(F)F)n2)sc(C(=O)N(C)C)c1C (stereo not given)	1.12µM
CC1=C[C@@H](CN2CCN(c3ncccn3)CC2)[C@H](C(C)C)C[C@H]1Cc1nnc(COc2ccc(F)cc2)o1	0.89µM
CCOc1ccccc1C(=O)NCC(c1cccs1)S(=O)(=O)c1ccc(F)c(C)c1 (stereo not given)	–
COc1ccc2[nH]c3c(c2c1)CCN(C)C31CCN(C(=O)C2CCCC2)CC1	–
COc1ccc(NC(=O)c2sc3nc4c(cc3c2N)CCCCCC4)cc1OC	–
O=C(O)CCn1ncc2cc(OC3CCN(C(=O)Oc4ccccc4)CC3)ccc21	–
CCOc1ccc(CN2CCc3nc(N4CCN(c5ncccn5)CC4)ncc3C2)cc1OC	7.94µM
C[C@@H]1C(=O)O[C@H]2[C@H]1CC[C@@]1(C)Cc3sc(NC(=O)COc4ccccc4)nc3[C@@H](C)[C@H]21	7.1µM
SMILES	Pf Dd2 growth
COc1nccc(N2CCC(CC(=O)N3CCCN(c4ncccn4)CC3)CC2)n1	–
Cn1ncc2c(C(=O)NCc3cccnc3)cc(-c3ccc(Cl)cc3Cl)nc21	–
Cc1ccsc1C(=O)N1CCC2(CC1)NCCc1c2[nH]c2ccccc12	–
CCOC(=O)c1c(C)[nH]c(CCC(=O)NCCCN2CCN(c3ccccc3F)CC2)c1C	11.2µM
Cc1ccc(CN2C(=O)OC(c3cccc(NC(=O)Cc4ccccc4)c3)C2C(=O)N2CCCC2)cc1 (stereo not given)	–
CCOC(=O)C1CCN(C(=O)c2ccc3c(=O)n4nc(Nc5ccccc5)sc4nc3c2)CC1	–
Cc1cccc(Nc2nc(N)nc(CN3CC[C@@](O)(C4CCC4)[C@H](C)C3)n2)c1	8.91µM
CC(=O)N1C[C@@H]2OCC(=O)N(C)[C@@H]2C1	–
COc1ccc(/C=C/C(=O)Nc2ccc(Cl)c(Cl)c2)cc1	–
CCc1nc2ccc(C(=O)NCCc3ccc(OC)c(OC)c3)cc2nc1CC	–
COc1ccc(C(=O)N2CCCC2)c(OC2CCN(C(=O)c3ccn[nH]3)CC2)c1	–
COc1ccc([C@@H](NC(=O)c2ccc3ncsc3c2)C2CC(O)C2)cn1 (stereo not given in full)	–
O=C1CCN(C(=O)C2CCCCC2)CCCC(c2nc(-c3cccnc3)no2)CCN1 (stereo not given)	–
COc1ccc(Nc2cc(C(=O)NCc3ccccc3)c3ccccc3n2)c(OC)c1	–
Cc1ccccc1Nc1c(-c2ccccc2O)nc2sccn12	–
Cc1ccc(CCNC(=O)c2ccc3c(c2)N(Cc2cccc(C)c2)C(=O)c2ccccc2S3(=O)=O)cc1	–
Cc1cc(C)cc(NC(=O)Cn2cc(C(=O)c3ccncc3)c(=O)c3cc(C)c(C)cc32)c1	–
COc1ccc(C(=O)N2CCC(c3n[nH]c(=O)n3Cc3ccc(F)cc3)CC2)c(OC)n1	–
CC(C)(C(=O)N1C[C@H](C2CC2)[C@@H](N)C1)c1ccccc1	6.3µM
COCCNC(=O)C1COC2(CCN(C(=O)c3ccc(OC)cc3)CC2)N1C(=O)c1ccccc1 (stereo not given)	–
